From PubChem BioAssay (Tox21)
Results filed as inconclusive are left out. Values without a mark were called inactive. The source made the active and inactive calls. The call rests on the fitted dose curve; in most records, active means well fitted inhibition curve with a large enough effect in the repeat runs; inconclusive means weak or mixed curves; inactive means no such curve, though single readings can be large or run the other way.

These compounds were tested against Cytochrome P450 1A2 (Homo sapiens) (UniProt P05177) (assay: Cytochrome P450 Family 1 Subfamily A Member 2 (CYP1A2) small molecule antagonists: luciferase reporter qHTS assay (AID 1671199; further: nearly all actives have a fitted effect of over 50% in size)). Details: P450-Glo CYP1A2 enzyme, luciferin luminescence, 1 h; series mostly up to 53 µM; activity change, negative = inhibition: at the top concentration.
Cytochrome P450 1A2 (Homo sapiens), sequence (P05177 whole entry, looked up): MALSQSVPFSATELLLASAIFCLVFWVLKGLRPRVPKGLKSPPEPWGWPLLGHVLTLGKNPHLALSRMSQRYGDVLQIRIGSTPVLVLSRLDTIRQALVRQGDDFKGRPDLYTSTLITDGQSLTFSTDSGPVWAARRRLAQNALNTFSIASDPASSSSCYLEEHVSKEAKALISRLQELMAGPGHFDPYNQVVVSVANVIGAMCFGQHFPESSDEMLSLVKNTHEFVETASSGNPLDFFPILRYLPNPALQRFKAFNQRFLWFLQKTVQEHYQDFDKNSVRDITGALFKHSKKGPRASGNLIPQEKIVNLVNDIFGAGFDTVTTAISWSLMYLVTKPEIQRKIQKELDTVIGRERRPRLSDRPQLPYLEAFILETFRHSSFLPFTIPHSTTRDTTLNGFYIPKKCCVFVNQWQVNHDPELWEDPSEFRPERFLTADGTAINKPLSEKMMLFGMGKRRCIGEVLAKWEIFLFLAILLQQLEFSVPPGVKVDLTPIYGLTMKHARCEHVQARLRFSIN
Outline: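 Steps: enzyme-substrate mix dispensed; test compounds and furafylline control pinned in; 10 min room temperature; NADPH regeneration solution added, 1 h; reaction stopped with luciferin detection reagent; luminescence read after 20 min.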
On the % scale 0 is the no-effect control and ±100 the full control effect; potency means the concentration at half of the fitted maximal effect.

Row | SMILES | Potency | activity change, negative = inhibition
1 | COc1cc2nc(Cl)nc(N)c2cc1OC | 2.75 µM (active) | –
2 | CCCCC1=NC2(CCCC2)C(=O)N1Cc1ccc(-c2ccccc2-c2nn[nH]n2)cc1 | – | 9.84%
3 | CNCCCN1c2ccccc2CCc2ccccc21 | – | -0.158%
4 | CC[N+](C)(CC)CCOC(=O)C(O)(c1ccccc1)C1CCCCC1 (stereo not drawn) | – | 12.8%
5 | O=C1[C@H]2CCCC[C@H]2C(=O)N1CCCCN1CCN(c2nsc3ccccc23)CC1 | – | -10.5%
6 | OC(C#CCN1CCCC1)(c1ccccc1)c1ccccc1 | – | -2.18%
7 | CCOC(=O)Cc1cccc2ccccc12 | 15.9 µM (active) | –
8 | OCCN1CCN(CCCN2c3ccccc3C=Cc3ccccc32)CC1 | – | -10.9%
9 | Nc1ccc(S(=O)(=O)Nc2ccccc2)cc1 | – | 8.5%
10 | O=C(NCCO[N+](=O)[O-])c1cccnc1 | – | -12.1%
11 | CCCCC | 78.4 µM (active) | –
12 | CCO[Si](CCCCl)(OCC)OCC | – | -4.51% [at 115 µM]
13 | CCCCc1nc2cccnc2n1Cc1ccc(-c2ccccc2-c2nnn[nH]2)cc1 | 44.8 µM (active) | –
14 | CCCCC/C=C\C/C=C\CCCCCCCC(=O)NC(C)c1ccccc1 (stereo not drawn) | – | -11.5%
15 | CCOc1ccc(N)c([N+](=O)[O-])c1 | 1.78 µM (active) | –
16 | COc1ccc2cccc(CCNC(C)=O)c2c1 | 4.9 µM (active) | –
17 | c1ccc(C(O[C@H]2CCCN(CCc3ccc4c(c3)OCO4)C2)c2ccccc2)cc1 | 30.9 µM (active) | –
18 | CN1CCC(=C2c3ccccc3Sc3ccccc32)CC1 | – | 8.52%
19 | Clc1ccc(Cn2c(CN3CCCC3)nc3ccccc32)cc1 | 18.2 µM (active) | –

Row | SMILES | Potency | activity change, negative = inhibition
20 | CCCOC(C(=O)OC1CCN(C)CC1)(c1ccccc1)c1ccccc1 | – | -5.55%
21 | O=C(Nc1ccc(S(=O)(=O)N2CCOCC2)cc1)c1cc(Cl)ccc1NS(=O)(=O)c1ccc(Cl)s1 | – | 1.52%
22 | CCCCNc1ccc(C(=O)OCCOCCOCCOCCOCCOCCOCCOCCOCCOC)cc1 | – | -2.43%
23 | COc1cc2c(cc1OC)C(C(C(=O)N(CCc1ccc(OC)c(OC)c1OC)CCc1ccc(OC)c(OC)c1OC)c1ccccc1)=NCC2 (stereo not drawn) | – | -24%
24 | CCN(CC)CCOC(=O)C(c1ccccc1)C1CCCCC1 (stereo not drawn) | 3.63 µM (active) | –
25 | CCCCCCCCCCO[C@@H]1O[C@H](CO)[C@@H](O)[C@H](O)[C@H]1O | – | -19.6% [at 115 µM]
26 | CCCCCCOC(=O)NC(=N)c1ccc(NCc2nc3cc(C(=O)N(CCC(=O)OCC)c4ccccn4)ccc3n2C)cc1 | – | -24.7%
27 | CCC(=O)O[C@]1(C(=O)CCl)[C@@H](C)C[C@H]2[C@@H]3CCC4=CC(=O)C=C[C@]4(C)[C@@]3(F)[C@@H](O)C[C@@]21C | – | 5.78%
28 | S=C([S-])NCCNC(=S)[S-].[Mn+2] | 25.2 µM (active) | –
29 | CC(=O)c1cccc([N+](=O)[O-])c1 | 35.5 µM (active) | –
30 | Cc1c(N)cccc1[N+](=O)[O-] | 32.2 µM (active) | –
31 | CC(C)Cc1ccc(C(C)C(=O)OCc2ccccn2)cc1 (stereo not drawn) | 32.3 µM (active) | –
32 | CC(=O)OC[C@H]1O[C@@H](n2ncc(=O)[nH]c2=O)[C@H](OC(C)=O)[C@@H]1OC(C)=O | – | 14%
33 | CCCCC(CC)COC(=O)CCCCCCCCC(=O)OCC(CC)CCCC (stereo not drawn) | 39.9 µM (active) | –
34 | COc1ccnc(CS(=O)c2nc3ccc(OC(F)F)cc3[nH]2)c1OC (stereo not drawn) | 17.4 µM (active) | –
35 | O[C@@H](COc1cccc2ncccc12)CN1CCN(C2c3ccccc3[C@@H]3[C@H](c4ccccc42)C3(F)F)CC1 (stereo partly drawn) | 15.5 µM (active) | –
36 | CC1OC(=O)C(C)OC1=O (stereo not drawn) | – | -9.96% [at 115 µM]
37 | Cc1cccc(C)c1OCC(=O)N[C@@H](Cc1ccccc1)[C@@H](O)C[C@H](Cc1ccccc1)NC(=O)[C@H](C(C)C)N1CCCNC1=O | – | -1.34%
38 | O=C(Cl)c1cc(C(=O)Cl)cc(C(=O)Cl)c1 | 39.9 µM (active) | –
